Data published in PubChem BioAssay.
Calls of active or inactive are those of the source. Unless noted, no rule for the calls is given here.

Columns and labels:
[1] = HepG2 liver cancer cell viability effects, profiling panel, resazurin fluorescence, 24 h, PK04 Diversity Set (AID 1172); settings: higher = more signal
[2] = basal S. cerevisiae growth modulation, no modifier, primary screen, OD600, strain BY4716, 24 h, basal condition (AID 1173); settings: OD600, 24 h, higher = more signal, called active from +8 up or from −8 down
[3] = MM1S myeloma cell viability, profiling panel, resazurin fluorescence, basal, 24 h, PK04 Diversity Set (AID 1174); settings: higher = more signal, called active from +8 up or from −8 down;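 also: MM1S multiple myeloma cell line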
[4] = target: Dihydroorotate dehydrogenase (quinone), mitochondrial (Plasmodium falciparum (isolate 3D7)) (UniProt Q08210); experiment: PfDHODH enzyme inhibitors, primary screen, biochemical, C-terminal His tag, absorbance 600 nm (AID 1175); settings: DCIP absorbance 600 nm, higher = more signal, called active from +8 up or from −8 down;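 also: recombinant parasite enzyme with a five histidine tag at its C terminus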
Chain of Dihydroorotate dehydrogenase (quinone), mitochondrial (Plasmodium falciparum (isolate 3D7)) (Q08210 whole entry, looked up): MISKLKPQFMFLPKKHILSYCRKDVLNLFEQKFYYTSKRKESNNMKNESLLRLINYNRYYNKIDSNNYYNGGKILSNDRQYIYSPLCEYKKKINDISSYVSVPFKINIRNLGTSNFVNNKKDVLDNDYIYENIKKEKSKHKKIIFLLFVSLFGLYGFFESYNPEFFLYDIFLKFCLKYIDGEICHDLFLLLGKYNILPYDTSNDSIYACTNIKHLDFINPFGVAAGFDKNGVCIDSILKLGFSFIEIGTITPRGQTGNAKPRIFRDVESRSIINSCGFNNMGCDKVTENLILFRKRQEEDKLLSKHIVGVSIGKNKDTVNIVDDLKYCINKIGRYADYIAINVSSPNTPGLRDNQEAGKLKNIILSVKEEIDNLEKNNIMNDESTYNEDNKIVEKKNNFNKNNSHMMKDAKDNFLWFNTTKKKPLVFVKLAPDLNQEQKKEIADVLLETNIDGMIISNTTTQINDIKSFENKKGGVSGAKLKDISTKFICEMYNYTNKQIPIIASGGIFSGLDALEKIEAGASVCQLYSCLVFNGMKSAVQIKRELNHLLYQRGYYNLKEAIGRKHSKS

[5] = P. aeruginosa biofilm formation inhibitors, primary screen, strain PAO1, LB-PBS medium, absorbance 600 nm (AID 1176); settings: P. aeruginosa PAO1 growth/biofilm, A600, 12 h; higher = more signal
[6] = S. cerevisiae RM11-1a growth modifiers, primary screen, strain RM11-1a, OD600, basal, 24 h (AID 1177); settings: OD600, 24 h, higher = more signal, called active from +8 up or from −8 down;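 also: cultures grown under basal conditions with no added stressor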
[7] = E. coli acrAB mutant growth effects, primary screen, E. coli filamentation inducers, strain DRC39, OD650, 24 h (AID 1178); settings: higher = more signal, called active from +8 up or from −8 down;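 also: growth measured as culture turbidity by optical density at 650 nm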
[8] = E. coli acrAB mutant growth effects, primary screen, E. coli filamentation inducers, strain DRC39, OD650, 48 h (AID 1179);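 also: screen aims at cell division blockers that make cells filament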; settings: E. coli DRC39 delta-acrAB growth, higher = more signal, called active from +8 up or from −8 down
[9] = RPMI8226 myeloma cell viability, profiling panel, resazurin fluorescence, basal, 24 h, PK04 Diversity Set (AID 1180); settings: higher = more signal;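 also: RPMI8826 multiple myeloma cell line at 5000 cells per well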
[10] = target: E3 ubiquitin-protein ligase XIAP (Homo sapiens) (UniProt P98170); experiment: XIAP binders, primary screen, biophysical, small-molecule microarray, fluorescence 635 nm (AID 1181); settings: small-molecule microarray binding, higher = more signal;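 also: score merges 667 nm emission and signal to noise over triplicate slides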
Chain of E3 ubiquitin-protein ligase XIAP (Homo sapiens) (P98170 whole entry, looked up): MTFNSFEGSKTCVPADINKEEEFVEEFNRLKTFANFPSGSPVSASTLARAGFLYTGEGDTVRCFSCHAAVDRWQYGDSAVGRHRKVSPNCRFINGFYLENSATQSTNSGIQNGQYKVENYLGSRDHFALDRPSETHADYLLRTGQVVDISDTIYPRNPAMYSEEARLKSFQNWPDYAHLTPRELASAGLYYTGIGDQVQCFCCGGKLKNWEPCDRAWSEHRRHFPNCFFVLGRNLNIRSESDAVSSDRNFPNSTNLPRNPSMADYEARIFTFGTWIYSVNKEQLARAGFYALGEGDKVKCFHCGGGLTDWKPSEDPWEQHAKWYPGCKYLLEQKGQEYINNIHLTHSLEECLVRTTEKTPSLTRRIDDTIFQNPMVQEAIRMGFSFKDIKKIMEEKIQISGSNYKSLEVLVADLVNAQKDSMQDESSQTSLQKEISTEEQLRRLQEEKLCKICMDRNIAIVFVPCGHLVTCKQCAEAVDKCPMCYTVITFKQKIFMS

[11] = system: XIP peptide (Xip251-270) binding; experiment: small-molecule binders of XIP peptide, primary screen, biochemical, small-molecule microarray, fluorescence 635/667 nm, 0.1 µg/mL protein (AID 1182); settings: fluorescent protein binding, 635 nm, higher = more signal, called active from +8 up or from −8 down
XIP peptide (Xip251-270) = experiment: small-molecule binders of XIP peptide, primary screen, biochemical, small-molecule microarray, fluorescence 635/667 nm, 0.5 µg/mL protein (AID 1183); settings: small-molecule microarray binding, fluorescence 635 nm; higher = more signal
[12] = Plasmodium falciparum growth inhibition, primary screen, strain 3D7, DAPI fluorescence, 100 nL (AID 1184);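 also: parasites grown inside human red blood cells in medium with human serum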; settings: P. falciparum 3D7 growth, 3 d, higher = more signal
[13] = target: Homeobox protein Hox-A13 (Mus musculus) (UniProt Q62424); experiment: inhibitors of HoxA13-DNA binding, primary screen, biochemical, fluorescence polarization, labeled oligonucleotide (AID 1185); settings: 15 min, higher = more signal, called active from +8 up or from −8 down
Chain of Homeobox protein Hox-A13 (Mus musculus) (Q62424 whole entry, looked up): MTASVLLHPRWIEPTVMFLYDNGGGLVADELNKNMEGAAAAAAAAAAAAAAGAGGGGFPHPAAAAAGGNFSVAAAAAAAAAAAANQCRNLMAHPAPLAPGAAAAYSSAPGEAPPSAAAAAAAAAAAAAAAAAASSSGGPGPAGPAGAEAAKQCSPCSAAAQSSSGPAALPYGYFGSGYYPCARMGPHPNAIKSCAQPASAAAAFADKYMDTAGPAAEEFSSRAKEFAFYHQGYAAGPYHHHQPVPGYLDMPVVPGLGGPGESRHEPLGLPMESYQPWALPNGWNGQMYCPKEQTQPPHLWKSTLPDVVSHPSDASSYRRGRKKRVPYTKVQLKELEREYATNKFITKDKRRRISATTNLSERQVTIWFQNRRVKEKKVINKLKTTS

[14] = inhibitors of hydroxyurea-induced Chk1 phosphorylation, primary screen, imaging, HeLa, phospho-Chk1 antibody, percent positive cells (AID 1186); settings: hydroxyurea-induced phospho-Chk1 immunofluorescence imaging, higher = more signal
[15] = inhibitors of hydroxyurea-induced Chk1 phosphorylation, primary screen, imaging, HeLa, phospho-Chk1 nuclear intensity (AID 1187); settings: hydroxyurea-induced phospho-Chk1 immunofluorescence imaging, higher = more signal

SMILES	z-score [1]	z-score [2]	z-score [3]	composite z-score [4]	z-score [5]	z-score [6]	z-score [7]	z-score [8]	z-score [9]	composite z-score [10]	composite z-score [11]	composite z-score (XIP peptide (Xip251-270))	z-score [12]	z-score [13]	z-score [14]	z-score [15]
O=C(NC1CC1)[C@@H]1c2ccccc2C(=O)N(C2CCCCC2)[C@H]1c1ccc(CO)cc1	-0.358	0.678 (inactive)	-1.27 (inactive)	-0.245 (inactive)	0.292 (inactive)	-0.456 (inactive)	-0.185 (inactive)	0.138 (inactive)	-0.166	-0.323	0.969 (inactive)	0.647	-1.1	-3.16 (inactive)	-0.312 (inactive)	-0.617 (inactive)
C=CCN1C(=O)[C@@]2(O[C@@H](CCO)[C@H]([Si](C)(C)c3ccc(OC)cc3)[C@H]2C)c2cc(N3CCCCC3=O)ccc21	-2.74	0.208 (inactive)	-4.57 (inactive)	-1.11 (inactive)	0.568 (inactive)	2.45 (inactive)	1.16 (inactive)	0.777 (inactive)	-5.44	0.271	0.561 (inactive)	0.625	-2.42	-6.02 (inactive)	-1.22 (inactive)	-0.485 (inactive)
[N-]=[N+]=NCc1ccccc1[C@H]1OC(c2ccc(OCCCO)cc2)=N[C@@]1(Cc1ccccc1N=[N+]=[N-])C(N)=O	0.794	-2.02 (inactive)	0.393 (inactive)	-0.0773 (inactive)	-0.0963 (inactive)	0.77 (inactive)	0.0162 (inactive)	0.394 (inactive)	-0.103	-0.0773	-0.19 (inactive)	0.599	-0.885	-6.25 (inactive)	0.052 (inactive)	0.516 (inactive)
CCOC(=O)C=C1C[C@@H](c2cccc([N+](=O)[O-])c2)O[C@@H](c2cccc([N+](=O)[O-])c2)O1	0.151	2.03 (inactive)	0.226 (inactive)	0.917 (inactive)	0.285 (inactive)	1.79 (inactive)	-0.402 (inactive)	0.335 (inactive)	-0.969	0.127	0.232 (inactive)	0.673	-2.18	0.392 (inactive)	-0.447 (inactive)	-0.443 (inactive)
[N-]=[N+]=NCc1ccccc1[C@H]1OC(c2ccc(OCCCO)cc2)=N[C@@]1(CCS(=O)(=O)c1ccccc1)C(=O)O	0.086	-1.04 (inactive)	-0.389 (inactive)	-1.14 (inactive)	-0.0304 (inactive)	-0.81 (inactive)	-0.589 (inactive)	-0.336 (inactive)	0.0678	0.273	-0.0179 (inactive)	0.446	0.0638	-5.36 (inactive)	-0.0059 (inactive)	-0.587 (inactive)
CC1C2C(CCCO)=CC(C3C(=O)N(C)C(=O)C23)N1Cc1cccc(OC(F)(F)F)c1 (configuration not stated)	-1.25	-2.02 (inactive)	-0.244 (inactive)	0.131 (inactive)	-0.0099 (inactive)	0.481 (inactive)	0.224 (inactive)	-0.0843 (inactive)	-0.278	0.245	1.17 (inactive)	0.806	-1.7	-7.46 (inactive)	-0.324 (inactive)	-0.301 (inactive)
CC(C)(C)OC(=O)CC[C@]1(C(=O)N2CCOCC2)COC(c2ccc(OCCCO)cc2)=N1	0.329	-0.444 (inactive)	0.475 (inactive)	-0.0274 (inactive)	0.149 (inactive)	0.568 (inactive)	1.21 (inactive)	1.37 (inactive)	0.227	0.0996	-0.199 (inactive)	0.0906	0.33	-3.78 (inactive)	-0.16 (inactive)	-0.0926 (inactive)
[N-]=[N+]=NCc1ccccc1[C@H]1OC(c2ccc(OCCCO)cc2)=N[C@@]1(Cc1ccccc1N=[N+]=[N-])C(=O)N1CCOCC1	-0.317	-0.783 (inactive)	-2.46 (inactive)	1.03 (inactive)	0.438 (inactive)	1.43 (inactive)	-0.33 (inactive)	-0.799 (inactive)	-2.58	0.122	-0.185 (inactive)	0.604	-2.27	-1.45 (inactive)	-0.332 (inactive)	0.0967 (inactive)
COC(=O)C(CC#Cc1ccc2c(c1)[C@]1(C(=O)N2)[C@H](C(N)=O)[C@H]2C(=O)O[C@H](c3ccccc3)[C@H](c3ccccc3)N2[C@@H]1c1ccccc1OCCO)C(=O)OC	-2.07	0.289 (inactive)	-9.27 (active)	1.53 (inactive)	2.35 (inactive)	2.62 (inactive)	0.0025 (inactive)	0.957 (inactive)	-7.44	0.0289	0.898 (inactive)	0.817	-2.08	-1.12 (inactive)	-0.49 (inactive)	-0.137 (inactive)
COc1ccc(NN2C(C(O)c3ccc(F)cc3)C=CC3C(=O)N(C4CCCCC4)C(=O)C32)cc1 (configuration not stated)	-0.598	0.0789 (inactive)	-0.209 (inactive)	-0.328 (inactive)	1.68 (inactive)	0.816 (inactive)	-0.385 (inactive)	-0.0595 (inactive)	-0.352	-0.0726	0.331 (inactive)	0.878	-0.517	-4.3 (inactive)	0.472 (inactive)	0.0539 (inactive)
O=C1NC(=O)C2C1C=CC(C(O)C1CCCCC1)N2Nc1ccccn1 (configuration not stated)	-0.864	0.876 (inactive)	-1.27 (inactive)	0.583 (inactive)	2.68 (inactive)	0.209 (inactive)	-1.02 (inactive)	-0.286 (inactive)	-1.33	-0.0663	-0.275 (inactive)	0.27	0.582	-2.17 (inactive)	1.04 (inactive)	1.39 (inactive)
COC(=O)[C@@]1(Cc2ccccc2)[C@H]2c3cc(C(=O)N(C)C)n(Cc4ccc(Cl)c(C(F)(F)F)c4)c3C[C@H]2CN1C(=O)c1ccccc1	-1.83	2.32 (inactive)	-2.53 (inactive)	0.46 (inactive)	1.43 (inactive)	1.37 (inactive)	-1.4 (inactive)	-0.744 (inactive)	-2.95	0.331	0 (inactive)	0.485	-1.47	-2.73 (inactive)	0.435 (inactive)	0.444 (inactive)
O=C1O[C@H](c2ccccc2)[C@H](c2ccccc2)N2[C@H]1[C@@H](C(=O)O)[C@]1(C(=O)Nc3ccccc31)[C@H]2c1ccc(OCCO)cc1	0.0019	-0.302 (inactive)	-0.0917 (inactive)	-0.652 (inactive)	0.0485 (inactive)	-0.785 (inactive)	-0.545 (inactive)	-0.858 (inactive)	1.16	0.18	1.13 (inactive)	0.711	-0.443	-6.4 (inactive)	0.618 (inactive)	0.612 (inactive)
COCCOC(=O)N1C(=O)[C@@]2(c3cc(C#CC4=CCCCC4)ccc31)[C@H](C(=O)N1CCCCCCC1)[C@H]1C(=O)O[C@H](c3ccccc3)[C@H](c3ccccc3)N1[C@@H]2c1ccccc1OCCO	1.84	0.615 (inactive)	0.209 (inactive)	-0.434 (inactive)	0.526 (inactive)	0.511 (inactive)	-0.294 (inactive)	-1.14 (inactive)	0.185	-0.0244	0.502 (inactive)	0.712	-2.04	3.21 (inactive)	-0.245 (inactive)	-0.178 (inactive)
CCN1C(=O)C2CC(=O)C3C(CN(S(=O)(=O)c4ccc(C)cc4)C3c3ccc(C)cc3)C2C1=O (configuration not stated)	-0.733	0.728 (inactive)	-0.631 (inactive)	0.551 (inactive)	-0.144 (inactive)	0.5 (inactive)	-0.772 (inactive)	0.346 (inactive)	-0.627	-0.148	0.761 (inactive)	-0.248	0.38	-4.69 (inactive)	0.137 (inactive)	-0.0394 (inactive)
C#CCN(C(=O)OC(C)(C)C)[C@H](CO)c1ccccc1	0.739	-7.87 (inactive)	-0.351 (inactive)	-0.2 (inactive)	-0.234 (inactive)	-0.184 (inactive)	0.47 (inactive)	-0.652 (inactive)	-0.336	-0.005	-0.235 (inactive)	-0.182	-0.333	-3.85 (inactive)	-0.306 (inactive)	-0.368 (inactive)
COc1ccc(C(=O)Nc2cccc(CN3C(=O)[C@]4(O[C@H](CC(=O)N(CCO)Cc5ccccc5)[C@@H]([Si](C)(C)c5ccc(OC)cc5)[C@@H]4C)c4ccccc43)c2)cc1	-0.754	0.404 (inactive)	-1.87 (inactive)	-1.92 (inactive)	0.769 (inactive)	3.54 (inactive)	1.46 (inactive)	0.852 (inactive)	-1.52	1.38	0.256 (inactive)	0.572	-2.49	-0.179 (inactive)	-0.571 (inactive)	0.0153 (inactive)
